Assay in all cases: NCI-60 one-dose screen, 48 h (100 = growth as untreated, 0 = no growth, -100 = all killed)
Common to all, as to conditions: 10 µM unless noted

Assay [1] relates to NCI-H23 lung.
The test system of assay [2] is NCI-H226 lung.
The test system of assay [3] is NCI-H322M lung.
Assay [4] has as its system HOP-62 NSCLC.
Assay [5] relates to NCI-H460 lung.
Assay [6] has as its system HOP-92 NSCLC.
The subject of assay [7] is NCI-H522 lung.
The subject of assay [8] is A549/ATCC NSCLC.
Assay [9] concerns 786-0 renal.
Assay [10] relates to COLO 205 colon.

Data on 26 compounds can be found in PubChem BioAssay (NCI).

Compounds without any hit were thinned out: in the full panel of roughly 83,000, 20% have a hit.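 Negative percent growth values reflect cell death: -40 means 40% of the cells present at the start died, and -100 means all died.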 Unmarked numbers belong to inactive results. Active and inactive are the calls of the source. How the source made its calls: active means growth percent below 10; inactive means the rest.

For `N#Cc1nc(-c2ccc(F)cc2)oc1S(=O)(=O)N1CCCCC1`, the growth was 65.7% in assay [1]; 79% in assay [2]; 94.3% in [3]; 102% in [4]; 101% in assay [5]; 78.9% in assay [6]. Besides, the growth is -14.8% (active) in assay [7], 103% in assay [8], 86.4% in assay [9] and -13.2% (active) in assay [10].
Take `COc1ccccc1NC(=O)N=Nc1c(O)[nH]c2ccccc12`: the growth in assay [1] was 89.8%; in assay [2], 86.5%; in assay [3] it was 81.2%; in assay [4] it was 98.8%; in assay [5] it was 104%; in assay [6], 80.3%. In addition, the growth in assay [7] is 83.2%; in [8], 95.7%; in [9], 90.4%; in assay [10], 85.2%.
Regarding `Nc1ncc(-c2ccc3ncnc(Nc4cccc(Cl)c4)c3c2)cn1`, the growth in [1] is 58.9%; in [2] it was 51.3%; in [3], 4.75% (active); in [4] it was 37.8%; in [5] it was 54.8%; in assay [6] it was 11.8%. In addition, the growth in [7] was 3.25% (active); in assay [8], 35.1%; in assay [9], 40.8%; in assay [10], 51.2%.
As to `CCc1ccc(CCCC(=O)O)cc1`, the growth in assay [1] is 96.5%; in assay [2], 95.1%; in [3], 101%; in [4] it was 87%; in assay [5], 108%; in [6] it was 91.1%. Further, the growth in assay [7] is 89.9%; in assay [8] it was 97.7%; in [9] it was 95.4%; in [10], 112%.
As to `C#CCOc1cccc(Nc2ncnc3cc(NC(=O)C=C)ccc23)c1`, the growth in assay [1] was 30.3%; in assay [2], 62.3%; in [3] it was 50.3%; in assay [4], 40.4%; in [5], 16.1%; in assay [6], 12.3%. Moreover, the growth was -17.5% (active) in assay [7], 29.7% in assay [8], 7.49% (active) in [9] and 17.3% in assay [10].
Regarding `O=c1c2cccc3c(N4CCCC4)ccc(c32)c2nc3ccccc3n12`, the growth in [1] was 68.2%; in assay [2] it was 55.3%; in assay [3], 95.1%; in assay [4], 66.1%; in assay [5], 16.1%; in assay [6] it was 40.7%. Further, the growth is 71.2% in [7], 35.6% in [8], 88.3% in [9] and 63.6% in assay [10].
As for `O=C(N/N=C/c1c(Cl)cccc1Cl)c1cccnc1Nc1cccc(C(F)(F)F)c1`, the growth in assay [1] was 44.3%; in assay [2] it was 18.4%; in [3], 35%; in assay [4], 40.2%; in assay [5], 15%; in [6] it was 14.7%. Moreover, the growth in assay [7] was 1.47% (active); in assay [8], 51%; in [9], 42.6%; in [10] it was 15.1%.
For `CN1C(=O)/C(=C\c2c(Cl)cccc2Cl)c2ccccc21`, the growth in [1] was 90.7%; in assay [2] it was 100%; in assay [3] it was 96.5%; in assay [4], 86.5%; in assay [5] it was 103%; in [6], 83.4%. Moreover, the growth in assay [7] was 83.3%; in assay [8], 88%; in [9], 84.3%; in [10], 113%.
As to `O=C(c1nn(-c2ccccc2)c2c1CC(NCc1ccc(F)cc1)CC2)N1CCCCC1` (stereo not given), the growth in assay [1] was 95.3%; in assay [2], 103%; in [3], 98.2%; in assay [4], 114%; in [5] it was 117%; in [6], 92.5%. For the same compound, the growth in assay [7] is 89.3%; in assay [8] it was 103%; in assay [9], 96.4%; in assay [10], 108%.
For the compound `C#CCOc1cccc(Nc2ncnc3ccc(NC(=O)C=C)cc23)c1`, the growth was 65.4% in assay [1]; 61.8% in assay [2]; 2% (active) in [3]; 58.4% in assay [4]; 81.2% in [5]; 14.7% in assay [6]. Moreover, the growth in assay [7] is 15.9%; in assay [8], 34.2%; in assay [9] it was 35.2%; in assay [10], 68.4%.
In the case of `CCCc1c(OC(=O)c2ccccc2)nc2[nH]c(=O)sc2c1C`, the growth in assay [1] is 99%; in [2], 89.9%; in [3], 101%; in assay [4], 95.6%; in assay [5], 103%; in assay [6] it was 93.3%. Further, the growth is 87.4% in assay [7], 99.6% in assay [8], 106% in assay [9] and 101% in assay [10].
Regarding `CN(C)CC(C)(C)C(=O)/C=C/c1ccccc1`, the growth in assay [1] is -28.8% [25 µM] (active); in assay [2], -17.9% [25 µM] (active); in assay [3], -16.3% [25 µM] (active); in assay [4] it was 12.3% [25 µM]; in assay [5], -27% [25 µM] (active); in assay [6], -32.3% [25 µM] (active). The growth in [7] was -81.1% [25 µM] (active); in assay [8], 0.382% [25 µM] (active); in assay [9], -46.6% [25 µM] (active); in [10], -87% [25 µM] (active).
Regarding `Clc1ccc(/C=N\N=C\c2ccc(Cl)c(Cl)c2)cc1Cl`, the growth was 84.9% in assay [1]; 104% in assay [2]; 102% in [3]; 95.8% in assay [4]; 47.1% in assay [5]; 88.6% in [6]. Besides, the growth in [7] is 77.4%; in assay [8], 87.2%; in [9], 97.3%; in assay [10], 90.8%.
On to `CCn1cc(C(=O)O)c(=O)c2cc(F)c(N3CCN(CC(=O)Nc4ccc(S(=O)(=O)Nc5nccc(C)n5)cc4)C(C)C3)c(F)c21` (stereo not given), for which the growth in [1] was 103%; in assay [2] it was 97.1%; in assay [3], 104%; in assay [4], 103%; in [5], 104%; in assay [6], 119%. Also, the growth in assay [7] is 105%; in [8], 111%; in assay [9], 112%; in assay [10], 118%.
With `CCC(=C(c1ccc(OCCN2CCCCC2)cc1)c1ccc(OCCN2CCCCC2)cc1)c1ccc(Cl)cc1`, the growth was -81% (active) in [1]; -66.4% (active) in [2]; -99% (active) in [3]; -73.7% (active) in assay [4]; -80.5% (active) in [5]; -83.6% (active) in assay [6]. Also, the growth in assay [7] is -69.7% (active); in assay [8], -72.2% (active); in assay [9], -88.8% (active); in assay [10], -66.3% (active).
Regarding `COC(=O)c1nc(-c2ccccc2)oc1S(=O)(=O)Cc1ccccc1`, the growth is 96.8% in assay [1]; 96.1% in assay [2]; 98.1% in [3]; 99.2% in assay [4]; 107% in assay [5]; 87.2% in assay [6]. The growth is 38.1% in [7], 96.5% in [8], 71.4% in assay [9] and -43% (active) in assay [10].
Consider `Cc1[nH]c(=O)[nH]c(=O)c1Br`, for which the growth in assay [1] is 97.9%; in [2] it was 108%; in assay [3], 120%; in [4], 104%; in [5], 105%; in assay [6], 102%. The growth in assay [7] was 111%; in assay [8], 98.2%; in assay [9], 107%; in assay [10], 112%.
Consider `CCOC(=O)c1nn(-c2ccc(S(N)(=O)=O)cc2)c2nc(C)cc(=O)n12`, for which the growth was 98.5% in [1]; 104% in assay [2]; 102% in assay [3]; 102% in assay [4]; 109% in [5]; 95% in assay [6]. The growth was 100% in assay [7], 102% in assay [8], 96.5% in assay [9] and 114% in assay [10].
Regarding `CCOc1ccccc1Cn1ccnc1CCc1c(Cl)c(O)cc(O)c1C(=O)OC`, the growth in [1] is 95.4%; in assay [2], 102%; in assay [3] it was 83%; in assay [4], 85.9%; in assay [5], 104%; in [6], 90.4%. Further, the growth is 76.2% in [7], 87.7% in [8], 101% in assay [9] and 102% in assay [10].
For the compound `Cc1c2cnccc2c(C)c2c1c1cc(C#N)ccc1n2C`, the growth in [1] is -37.4% (active); in assay [2], -18.6% (active); in assay [3], -16% (active); in [4] it was -25.5% (active); in assay [5], -19.7% (active); in assay [6] it was -12.1% (active). For the same compound, the growth in assay [7] was -71% (active); in assay [8] it was -19.8% (active); in [9] it was -16.1% (active); in assay [10], -37.2% (active).
`COc1ccc(\C=N/N=C(N)/C(N)=N\N=C/c2ccc(OC)cc2)cc1`: the growth was 95.6% in [1]; 96.1% in assay [2]; 123% in assay [3]; 97.8% in assay [4]; 108% in assay [5]; 92.5% in [6]. The growth in assay [7] is 87.5%; in assay [8], 113%; in assay [9], 123%; in [10], 107%.
Consider `[O-]/[N+](=C\c1ccc(-n2cc(Cc3ccccc3Cc3cn(-c4ccc(/C=[N+](/[O-])c5ccccc5)cc4)nn3)nn2)cc1)c1ccccc1`, for which the growth in [1] is 94.7%; in [2], 101%; in assay [3], 93.3%; in assay [4], 100%; in assay [5], 108%; in assay [6] it was 112%. In addition, the growth in assay [7] is 97%; in assay [8], 105%; in [9] it was 97.5%; in [10] it was 107%.
On to `COc1cc(NS(=O)(=O)c2ccc(-c3cnc(C4CC4)o3)cc2)ccc1F`, for which the growth in [1] was 33.6%; in assay [2], 36.7%; in [3], 49.5%; in assay [4], 41.8%; in [5], 18.7%; in [6] it was 33.8%. For the same compound, the growth was 0.251% (active) in assay [7], 34.4% in assay [8], 31.4% in assay [9] and 3.71% (active) in assay [10].
For the compound `Cc1cccc(/C=C2\CN(C(=O)OC(C)(C)C)C/C(=C\c3cccc(C)c3)C2=O)c1`, the growth is 92.7% in assay [1]; 99.6% in assay [2]; 95.8% in [3]; 96.9% in assay [4]; 110% in assay [5]; 87.3% in assay [6]. The growth was 63.8% in assay [7], 97.4% in [8], 94.6% in assay [9] and 115% in assay [10].
Regarding `C[C@@H](CO)[C@@H]1CCC=C2CC[C@]3(C)[C@H](CC[C@@H]4[C@@]5(C)CCCNC(C)(C)[C@@H]5CC[C@]43C)[C@H]21`, the growth in assay [1] is 67.9%; in assay [2], 94.6%; in assay [3] it was 78.3%; in assay [4], 91.1%; in assay [5] it was -67.1% (active); in assay [6], 75.7%. Besides, the growth is 82.1% in assay [7], 47% in assay [8], 70% in [9] and -56.8% (active) in [10].
On to `C=CCc1c(O)c(C(=O)/C=C/c2ccccc2)c(OC)c2ccoc12`, for which the growth is 53.4% in assay [1]; 21.9% in assay [2]; 61.9% in assay [3]; 88% in [4]; 16.8% in assay [5]; 47.3% in assay [6]. In addition, the growth is 37.9% in assay [7], 44.7% in assay [8], 71.3% in assay [9] and 59.5% in assay [10].
